Assay outcomes from PubChem BioAssay.
Shown are actives, neighbours in structure and some others; about 7.7% of the full set was active somewhere.
FMDV inh: High Throughput Screening for Foot and Mouth Disease Virus Antivirals. actives 1.2% (n = 410,000). AID 1159524, 2015. Potency, µM (doses to about 57.9 µM), inactives show at the top dose activity change, negative = inhibition, usual class: inhibitors. FMDV antiviral cell-based qHTS; calls by dose curve; tested in HEK293T cells; also: read-out not given here; potency is read from the fitted curve at half-maximal effect; nearly all actives have a fitted effect of over 45% in size
TbPYK inhibitor: qHTS of Trypanosoma Brucei Inhibitors. pyruvate kinase (Trypanosoma brucei), Q57TT1. TbPYK enzyme, Kinase-Glo Plus ATP luminescence, 45 min. Potency, µM (top dose mostly 76.8 µM), for inactives: at the highest dose activity, negative = inhibition, most hits filed as inhibitors. actives 0.12% (n = 410,000). AID 624173, 2012; also: potency is read from the fitted curve at half-maximal effect; nearly all actives have a fitted effect of over 50% in size
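Assay buffer: 50 mM TEA pH 7.2, 100 mM KCl, 10 mM MgCl2, 0.05% BSA, 0.01% Tween-20. Pyruvate kinase from T. brucei plus substrate met compound, then ADP (130 uM final). Luminescence was read post 45 min RT.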
Sm TGR inh: qHTS Assay for the Inhibitors of Schistosoma Mansoni Peroxiredoxins; Schistosoma mansoni thioredoxin glutathione reductase (TGR), Q962Y6; purified TGR, DTNB reduction, TNB absorbance 405 nm; Potency, µM (series often up to 114 µM), for inactives: at the top dose activity change, negative = inhibition, actives largely listed as inhibitors; actives 3% (n = 360,000); also: potency is read from the fitted curve at half-maximal effect; nearly all actives have a fitted effect of over 60% in size
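First, TGR (20 nM dispensed) and NADPH were mixed with compound. Second, a 15 min room-temperature incubation followed. Third, further NADPH and then DTNB were added to start the reaction. Finally, TNB absorbance was monitored kinetically.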
RE007 growth inh: qHTS Assay for Inhibitors of the HIV-1 protein Vpr; Potency, µM (series often up to 92.2 µM), for the others: at the top dose activity change, negative = less growth, usual class: inhibitors; S. pombe RE007 Vpr strain, BacTiter-Glo ATP luminescence, 24 h; actives 0.21% (n = 360,000); active = well fitted falling curve with a large enough effect; inconclusive = small, poorly fitted or top-dose-only effect; inactive = no such curve, though single readings can be large or run the other way; also: potency is read from the fitted curve at half-maximal effect; nearly all actives have a fitted effect of over 50% in size
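Fission yeast strain RE007, carrying one chromosomally integrated HIV-1 vpr copy, was seeded at OD 0.01 in PMG+AL medium with 23 nL pinned compound. After 24 h at 30 °C and 99% humidity, viability was read by BacTiter-Glo luminescence.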
FBPA Giardia inh: qHTS Assay for Inhibitors of Fructose-1,6-bisphosphate Aldolase from Giardia Lamblia | A8B2U2 | purified Giardia FBPA | Potency, µM (highest dose often 59.6 µM), for inactives: at the highest dose activity, negative = inhibition, actives largely listed as inhibitors | actives 0.71% (n = 290,000) | AID 2451, 2010; also: potency is read from the fitted curve at half-maximal effect; nearly all actives have a fitted effect of over 55% in size
Target sequence (A8B2U2 whole entry, looked up): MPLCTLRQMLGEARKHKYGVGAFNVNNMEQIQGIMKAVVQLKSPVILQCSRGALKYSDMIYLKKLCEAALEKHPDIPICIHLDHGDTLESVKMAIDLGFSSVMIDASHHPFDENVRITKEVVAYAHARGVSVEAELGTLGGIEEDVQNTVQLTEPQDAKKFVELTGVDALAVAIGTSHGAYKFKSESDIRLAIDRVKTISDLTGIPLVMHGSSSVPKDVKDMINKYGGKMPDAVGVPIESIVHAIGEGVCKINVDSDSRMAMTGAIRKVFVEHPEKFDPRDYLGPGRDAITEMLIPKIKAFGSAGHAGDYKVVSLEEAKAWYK
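40 nM FBPA preincubated 10 min at RT with compound (up to 57.5 uM final), then substrate plus GAPDH/TPI/NAD/arsenate coupling and diaphorase/resazurin added. Fluorescence read after 20 min at RT, 525/598 nm.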
HCMV antiviral: qHTS Assay for inhibitors of the human cytomegalovirus (HCMV); AID 1259415, 2018; HFF cells, HCMV-luciferase reporter, 72 h; hits give low values; activity change, negative = inhibition, % at 57.5 µM; actives 4.5% (n = 410,000); in the data active = activity change below about -60%; inconclusive = no clear call, values can overlap the other calls; inactive = above about -39%
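Cell-based, HFFs, 1000 cells/well, 16 h 37C; cpds in DMSO + HCMV-luc, MOI 1 PFU/cell; 72 h 37C; OneGlo luminescence after 5 min RT; norm. to buffer vs Salinomycin 10uM.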
Active calls of the source: *; ! = not active in a repeat. Unless noted, calls follow the shape of the dose curve; as a rule, active = well fitted curve in the direction sought with a large enough effect; inconclusive = small, poorly fitted or top-dose-only effect, or another doubt; inactive = no such curve, though single readings can be large; an effect the other way counts as inactive or inconclusive. % is scaled to controls: 0 for no effect and ±100 for the full control effect.

What do the screens show for `COc1ccccc1CNC(=O)C/C(C)=N/NC(=O)Cc1ccc(OC)c(OC)c1`?
FMDV inh: -23%; TbPYK inhibitor: -9%; Sm TGR inh: -9%; RE007 growth inh: 17%; FBPA Giardia inh: 2%; HCMV antiviral: -66*

How did CN(CC(=O)Nc1cccc(S(=O)(=O)N2CCOCC2)c1)CC(=O)Nc1ccc(Cl)c(C(F)(F)F)c1 do in these assays?
FMDV inh: inconclusive; TbPYK inhibitor: -9%; Sm TGR inh: 8%; RE007 growth inh: 2%; HCMV antiviral: -75*

Results for CCOc1ccc(CN(C)C(=O)CNC(=O)c2ccccc2)cc1 ?
FMDV inh: 13%; TbPYK inhibitor: 4%; Sm TGR inh: 13%; RE007 growth inh: 3%; FBPA Giardia inh: -2%; HCMV antiviral: 96

Results for CCCc1cc(-c2[nH]ncc2-c2ccc(C(=O)OCC)o2)c(O)cc1O ?
TbPYK inhibitor: 0%; Sm TGR inh: inconclusive; RE007 growth inh: 3%; FBPA Giardia inh: -1%; HCMV antiviral: -62*

Results for CCCc1nn2c(=O)cc(COC(=O)c3ccccc3NC(=O)COc3ccccc3F)nc2s1 ?
FMDV inh: inconclusive; TbPYK inhibitor: 1%; Sm TGR inh: -3%; HCMV antiviral: 25

Results for COc1ccc(C(=O)/C=C/c2ccc(O)cc2)cc1 ?
FMDV inh: 30%; TbPYK inhibitor: -2%; Sm TGR inh: -4%; RE007 growth inh: -20%; FBPA Giardia inh: 12%; HCMV antiviral: 33

What do the screens show for `Cc1ccc(S(=O)(=O)Nc2cc(C)c(O)c(Sc3n[nH]c(C)n3)c2)cc1`?
FMDV inh: 53%; TbPYK inhibitor: -17%; Sm TGR inh: 45µM*; RE007 growth inh: 2%; FBPA Giardia inh: inconclusive; HCMV antiviral: -40

What do the screens show for `COc1cc(C(=O)Oc2cccc(/C=N/NC(=O)c3cc(C)[nH]n3)c2)cc(OC)c1OC`?
FMDV inh: -2%; TbPYK inhibitor: -1%; Sm TGR inh: -1%; RE007 growth inh: 10%; FBPA Giardia inh: -8%; HCMV antiviral: 32

How did Cc1cc(CNC(=O)COC(=O)Cn2[nH]c(=O)c3ccccc3c2=O)cc(C)c1O do in these assays?
FMDV inh: -9%; TbPYK inhibitor: 0%; Sm TGR inh: -33%; RE007 growth inh: 2%; HCMV antiviral: -98*

What do the screens show for `O=C(NC(O)C(=O)c1ccccc1)c1ccccn1` (configuration not stated)?
FMDV inh: 46%; TbPYK inhibitor: -2%; Sm TGR inh: 17%; RE007 growth inh: 6%; FBPA Giardia inh: -17%; HCMV antiviral: 7

What do the screens show for `CC(C)(C)C(=O)NC(=S)NCc1ccccc1`?
FMDV inh: -2%; TbPYK inhibitor: 3%; Sm TGR inh: 40µM*; RE007 growth inh: -16%; FBPA Giardia inh: 0%; HCMV antiviral: inconclusive

Results for Cc1cc(C)c2nc(SCC(=O)N3CC(=O)Nc4ccccc43)c(C#N)cc2c1 ?
FMDV inh: inconclusive; TbPYK inhibitor: 0%; Sm TGR inh: -2%; RE007 growth inh: 12%; FBPA Giardia inh: -27%; HCMV antiviral: -88*

Results for CCOC1=C2[C@H](c3ccccc3)N(S(=O)(=O)c3ccc(C)cc3)[C@H](C(C)C)[C@H]2C(C#N)(C#N)C(C#N)(C#N)C1 ?
HCMV antiviral: -76*

Results for Cc1ccc(C(=O)c2oc3ccccc3c2NC(=O)c2cc(-c3ccc(Cl)cc3)on2)cc1 ?
FMDV inh: -1%; TbPYK inhibitor: -3%; Sm TGR inh: 3%; HCMV antiviral: 2

How did Cc1cc(S(=O)(=O)N(Cc2ccc(C(C)(C)C)cc2)Cc2cccs2)ccc1-n1cnnn1 do in these assays?
FMDV inh: 10%; TbPYK inhibitor: 15%; Sm TGR inh: -26%; RE007 growth inh: -4%; FBPA Giardia inh: -9%; HCMV antiviral: 6

Results for Cc1ccc(NC(=O)Cn2c(=O)n(Cc3ccco3)c(=O)c3sc4ccccc4c32)c(C)c1 ?
FMDV inh: -3%; TbPYK inhibitor: -1%; Sm TGR inh: -10%; HCMV antiviral: -2

Results for O=C(Cc1ccccc1)N1CCN(c2ccc([N+](=O)[O-])cc2)CC1 ?
FMDV inh: inconclusive; TbPYK inhibitor: 0%; Sm TGR inh: 0%; RE007 growth inh: 0%; FBPA Giardia inh: 3%; HCMV antiviral: -64*

What do the screens show for `O=C1C(=Cc2ccccn2)CCc2ccccc21`?
FMDV inh: 0%; TbPYK inhibitor: inconclusive; RE007 growth inh: inconclusive; HCMV antiviral: -13

How did CCc1ccc(CNC(=O)Cn2c(-c3cccs3)cc3cc(F)ccc32)cc1 do in these assays?
FMDV inh: -1%; TbPYK inhibitor: 3%; Sm TGR inh: 1%; HCMV antiviral: -65*

Results for COc1ccc(CCNC(=O)/C=C/c2ccco2)cc1OC ?
FMDV inh: 1%; TbPYK inhibitor: inconclusive; Sm TGR inh: 11µM*; RE007 growth inh: -14%; FBPA Giardia inh: -2%; HCMV antiviral: -1

What do the screens show for `Cc1cc(C)nc(Sc2ncnc3sc4c(c23)CCC4)n1`?
FMDV inh: -19%; TbPYK inhibitor: -8%; Sm TGR inh: -12%; RE007 growth inh: -1%; FBPA Giardia inh: -1%; HCMV antiviral: -71*

What do the screens show for `CCn1c(SCc2c(F)cccc2Cl)nc(=O)c2c(C(=O)OC)cc(C3CC3)nc21`?
FMDV inh: -28%; TbPYK inhibitor: -3%; Sm TGR inh: 5%; HCMV antiviral: -13

How did CCOc1cc(CNC(=O)CN2CCSc3ccccc32)cc(OCC)c1OCC do in these assays?
FMDV inh: 0%; TbPYK inhibitor: 1%; Sm TGR inh: -2%; HCMV antiviral: 10

What do the screens show for `CCC[C@H]1[C@@H](NS(=O)(=O)c2cccc([N+](=O)[O-])c2)CC[C@@]23CCCN2C(=O)CCC[C@@H]13`?
HCMV antiviral: 18

What do the screens show for `NS(=O)(=O)c1ccc(NC(=S)NCC2CCCO2)cc1` (configuration not stated)?
FMDV inh: -4%; TbPYK inhibitor: -19%; Sm TGR inh: -17%; RE007 growth inh: 5%; FBPA Giardia inh: -2%; HCMV antiviral: -26
